What all share (conditions): mRNA level, 48 h; actives raise or lower the signal
Read-out in test [1]: CYP2E1 (gene 1571)
The test is described as follows: LTEA_HepaRG_CYP2E1: Life Technologies and Expression Analysis (LTEA) Assay for CYP2E1 using HepaRG (AID 2283485). The method, boiled down:
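Readout is qRT-PCR of CYP2E1 mRNA, normalized to three housekeeping genes and fitted bidirectionally against 0.5% DMSO. HepaRG cells were dosed 48 h at eight concentrations, highest 100 uM with half-log dilutions.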

Read-out in test [2]: CYP4A11 (gene 1579)
Briefly: LTEA_HepaRG_CYP4A11: Life Technologies and Expression Analysis (LTEA) Assay for CYP4A11 using HepaRG (AID 2283486). The method, boiled down: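 Human hepatic HepaRG cultures receive duplicate 48 h exposures across a concentration-response series topping at 100 uM. Expression changes in CYP4A11 are measured by qRT-PCR relative to DMSO controls.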

Read-out in test [3]: Cytochrome P450 3A4 (Homo sapiens) (UniProt P08684)
The test is described as follows: LTEA_HepaRG_CYP3A4: Life Technologies and Expression Analysis (LTEA) Assay for CYP3A4 using HepaRG (AID 2283487). A digest of the protocol:
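HepaRG, 48 h exposure, 8-pt CRC from 100 uM (half-log), 0.5% DMSO, duplicates; serum-free induction medium. Readout: CYP3A4 mRNA, qRT-PCR, ACTB/GAPDH/POLR2A normalization. Bidirectional fit vs DMSO.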

Read-out in test [4]: Pro-epidermal growth factor (Homo sapiens) (UniProt P01133)
Briefly: LTEA_HepaRG_EGF: Life Technologies and Expression Analysis (LTEA) Assay for Epidermal growth factor (EGF) using HepaRG (AID 2283489). The method, boiled down:
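Concentration-response mRNA assay: HepaRG cells dosed 48 h (max 100 uM, 0.5% DMSO), EGF measured by qRT-PCR and normalized to ACTB/GAPDH/POLR2A.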

Read-out in test [5]: Early growth response protein 1 (EGR1) transcription factor, EGR1 (gene 1958)
The test is described as follows: LTEA_HepaRG_EGR1: Life Technologies and Expression Analysis (LTEA) Assay for Early growth response protein 1 (EGR1) transcription factor using HepaRG (AID 2283490). A digest of the protocol:
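EGR1 expression change in human HepaRG after 48 h chemical exposure, assessed by housekeeping-normalized qRT-PCR; concentration-response up to 100 uM, fitted in both directions against DMSO controls.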

Read-out in test [6]: Ezrin (EZR), EZR (gene 7430)
The test is described as follows: LTEA_HepaRG_EZR: Life Technologies and Expression Analysis (LTEA) Assay for Ezrin (EZR) using HepaRG (AID 2283491). A digest of the protocol: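 Read-out is EZR transcript level by qRT-PCR, normalized to three housekeeping genes and fitted bidirectionally against the DMSO control. Human HepaRG cells received test chemicals for 48 h at eight half-log concentrations up to 100 uM in 0.5% DMSO.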

Read-out in test [7]: CYP3A5 (gene 1577)
Briefly: LTEA_HepaRG_CYP3A5: Life Technologies and Expression Analysis (LTEA) Assay for CYP3A5 using HepaRG (AID 2283493). A digest of the protocol:
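Human HepaRG hepatic cells receive 48 h chemical treatment at eight concentrations (half-log steps from 100 uM) in 0.5% DMSO. Expression of CYP3A5 is quantified by Fluidigm qRT-PCR and normalized to three reference genes.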

Read-out in test [8]: Fatty Acid-Binding Protein 1 (FABP1), FABP1 (gene 2168)
The test is described as follows: LTEA_HepaRG_FABP1: Life Technologies and Expression Analysis (LTEA) Assay for Fatty Acid-Binding Protein 1 (FABP1) using HepaRG (AID 2283494). A digest of the protocol: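 Values reflect bidirectional concentration-response fitting of FABP1 mRNA change against 0.5% DMSO controls. Human HepaRG cultures received eight half-log doses (top 100 uM) for 48 h; expression quantified by TaqMan qRT-PCR with housekeeping-gene normalization.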

Read-out in test [9]: Cytochrome P450 4A22 (Homo sapiens) (UniProt Q5TCH4)
Briefly: LTEA_HepaRG_CYP4A22: Life Technologies and Expression Analysis (LTEA) Assay for Cytochrome P450 4A22 (CYP4A22) using HepaRG (AID 2283495). A digest of the protocol: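 Concentration-response (8 points, max 100 uM, 0.5% DMSO) in human HepaRG liver cells after 48 h exposure. CYP4A22 mRNA by TaqMan qRT-PCR with housekeeping-gene normalization.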

Read-out in test [10]: Cytochrome P450 7A1 (Homo sapiens) (UniProt P22680)
The test is described as follows: LTEA_HepaRG_CYP7A1: Life Technologies and Expression Analysis (LTEA) Assay for Cytochrome P450 7A1 (CYP7A1) using HepaRG (AID 2283496). A digest of the protocol: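 HepaRG, 48 h exposure, 8-pt half-log series from 100 uM, 0.5% DMSO vehicle, duplicates. Readout: TaqMan qRT-PCR mRNA vs three housekeeping genes; bidirectional curve fit against DMSO baseline.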

Read-out in test [11]: Glutamate-cysteine ligase catalytic (GCLC), GCLC (gene 2729)
The test is described as follows: LTEA_HepaRG_GCLC: Life Technologies and Expression Analysis (LTEA) Assay for Glutamate-cysteine ligase catalytic (GCLC) using HepaRG (AID 2283498). The method, boiled down:
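Oxidative-stress marker GCLC is measured as mRNA change in human HepaRG liver cells after 48 h chemical treatment in 0.5% DMSO, eight concentrations from 100 uM. Activity is fitted bidirectionally against vehicle.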

Read-out in test [12]: growth arrest and DNA damage 45 (GADD45G), GADD45G (gene 10912)
Briefly: LTEA_HepaRG_GADD45G: Life Technologies and Expression Analysis (LTEA) Assay for growth arrest and DNA damage 45 (GADD45G) using HepaRG (AID 2283499). A digest of the protocol: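 Concentration-response in HepaRG: 48 h dosing, 0.5% DMSO, highest level 100 uM. GADD45G expression by qRT-PCR, normalised to endogenous controls; bidirectional fit to DMSO.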

Read-out in test [13]: Glutathione S-transferase M3 (GSTM3), GSTM3 (gene 2947)
The test is described as follows: LTEA_HepaRG_GSTM3: Life Technologies and Expression Analysis (LTEA) Assay for Glutathione S-transferase M3 (GSTM3) using HepaRG (AID 2283501). A digest of the protocol:
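Expression of GSTM3 is determined by qRT-PCR in human liver HepaRG cells treated 48 h with an 8-point half-log range from 100 uM in 0.5% DMSO.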

Read-out in test [14]: Hypoxia-inducible factor 1-alpha (Homo sapiens) (UniProt Q16665)
The test is described as follows: LTEA_HepaRG_HIF1A: Life Technologies and Expression Analysis (LTEA) Assay for Hypoxia-inducible factor 1 (HIF1A) Trancription factor using HepaRG (AID 2283503). The method, boiled down: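 HIF1A transcript level read by qRT-PCR (ACTB, GAPDH, POLR2A normalization) after 48 h chemical exposure of HepaRG cultures. Eight half-log concentrations, top 100 uM, 0.5% DMSO vehicle, duplicates; bidirectional curve fit against DMSO baseline.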

Read-out in test [15]: DNA damage-inducible transcript 3 (DDIT3), DDIT3 (gene 1649)
Briefly: LTEA_HepaRG_DDIT3: Life Technologies and Expression Analysis (LTEA) Assay for DNA damage-inducible transcript 3 (DDIT3) using HepaRG (AID 2283488). A digest of the protocol: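 Cells are human HepaRG liver cells treated for 48 h with eight half-log concentrations up to 100 uM in 0.5% DMSO. Transcript levels come from qRT-PCR normalized to three housekeeping genes, with activity fitted in both directions relative to vehicle.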

Read-out in test [16]: Glutathione S-Transferase (GSTA2), GSTA2 (gene 2939)
Briefly: LTEA_HepaRG_GSTA2: Life Technologies and Expression Analysis (LTEA) Assay for Glutathione S-Transferase (GSTA2) using HepaRG (AID 2283497). A digest of the protocol: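 Oxidative-stress marker GSTA2 is quantified by TaqMan qRT-PCR in HepaRG cultures treated 48 h across an eight-point range to 100 uM. Expression is normalized to endogenous controls and compared with 0.5% DMSO vehicle.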

Read-out in test [17]: Glutamate-cysteine ligase regulatory (GCLM), GCLM (gene 2730)
Briefly: LTEA_HepaRG_GCLM: Life Technologies and Expression Analysis (LTEA) Assay for Glutamate-cysteine ligase regulatory (GCLM) using HepaRG (AID 2283500). A digest of the protocol: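 Endpoint is GCLM transcript level by qRT-PCR, normalized to three housekeeping genes, after 48 h chemical exposure of human HepaRG cells (0.5% DMSO vehicle, top 100 uM, half-log dilutions). Fitting was bidirectional relative to DMSO.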

Read-out in test [18]: Heat shock 70 kDa protein 1 (HSPA1A), gene 3303
Briefly: LTEA_HepaRG_HSPA1A: Life Technologies and Expression Analysis (LTEA) Assay for Heat shock 70 kDa protein 1 (HSPA1A) using HepaRG (AID 2283502). The method, boiled down: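 Cells were plated and cultured for 48 h, then switched to serum-free induction medium. Chemicals were added at eight half-log concentrations up to 100 uM for 48 h. RNA was then isolated and HSPA1A measured by qRT-PCR with bidirectional curve fitting against DMSO.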

Read-out in test [19]: Cytochrome P450 3A7 (Homo sapiens) (UniProt P24462)
Briefly: LTEA_HepaRG_CYP3A7: Life Technologies and Expression Analysis (LTEA) Assay for CYP3A7 using HepaRG (AID 2283492). The method, boiled down: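 qRT-PCR of CYP3A7 in HepaRG lysates after 48 h treatment; concentration-response (8 points, max 100 uM) analysed bidirectionally relative to 0.5% DMSO controls.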

Read-out in test [20]: 3-Hydroxy-3-Methylglutaryl-CoA Synthase 2 (HMGCS2), HMGCS2 (gene 3158)
Briefly: LTEA_HepaRG_HMGCS2: Life Technologies and Expression Analysis (LTEA) Assay for 3-Hydroxy-3-Methylglutaryl-CoA Synthase 2 (HMGCS2) using HepaRG (AID 2283504). The method, boiled down: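 This steatosis marker was read as HMGCS2 mRNA change in HepaRG cells treated 48 h with up to 100 uM chemical. Normalisation used housekeeping genes; activity in either direction was fitted relative to 0.5% DMSO vehicle.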

Some structures have more than one record in an assay (separate samples or runs), and their calls can disagree. Activity calls are given as the source filed them. How the source made its calls: active means hit-call score of the fitted dose curve at least 0.9, where 1 is the maximum; inactive means score below 0.9.

Sequence of Hypoxia-inducible factor 1-alpha (Homo sapiens) (Q16665 whole entry, looked up): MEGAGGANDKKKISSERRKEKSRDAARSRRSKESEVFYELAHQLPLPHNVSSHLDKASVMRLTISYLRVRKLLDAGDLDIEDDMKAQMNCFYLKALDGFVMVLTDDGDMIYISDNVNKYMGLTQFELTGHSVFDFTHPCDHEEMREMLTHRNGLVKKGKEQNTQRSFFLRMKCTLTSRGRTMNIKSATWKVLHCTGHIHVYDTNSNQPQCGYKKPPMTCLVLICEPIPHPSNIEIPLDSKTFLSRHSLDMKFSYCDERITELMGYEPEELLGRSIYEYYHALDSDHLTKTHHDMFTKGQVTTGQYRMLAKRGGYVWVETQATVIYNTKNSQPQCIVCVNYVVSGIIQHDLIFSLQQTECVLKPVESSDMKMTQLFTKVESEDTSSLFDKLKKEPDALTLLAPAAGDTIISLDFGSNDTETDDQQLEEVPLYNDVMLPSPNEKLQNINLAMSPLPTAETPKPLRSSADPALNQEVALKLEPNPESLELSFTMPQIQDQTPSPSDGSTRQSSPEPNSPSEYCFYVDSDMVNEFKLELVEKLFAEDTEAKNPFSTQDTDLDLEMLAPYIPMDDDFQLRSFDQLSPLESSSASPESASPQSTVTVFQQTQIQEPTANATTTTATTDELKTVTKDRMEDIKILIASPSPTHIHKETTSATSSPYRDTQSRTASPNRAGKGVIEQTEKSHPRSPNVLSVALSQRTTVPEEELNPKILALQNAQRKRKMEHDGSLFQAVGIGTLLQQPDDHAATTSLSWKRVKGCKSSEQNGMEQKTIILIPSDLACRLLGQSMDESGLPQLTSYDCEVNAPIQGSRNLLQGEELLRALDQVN
Sequence of Cytochrome P450 3A4 (Homo sapiens) (P08684 whole entry, looked up): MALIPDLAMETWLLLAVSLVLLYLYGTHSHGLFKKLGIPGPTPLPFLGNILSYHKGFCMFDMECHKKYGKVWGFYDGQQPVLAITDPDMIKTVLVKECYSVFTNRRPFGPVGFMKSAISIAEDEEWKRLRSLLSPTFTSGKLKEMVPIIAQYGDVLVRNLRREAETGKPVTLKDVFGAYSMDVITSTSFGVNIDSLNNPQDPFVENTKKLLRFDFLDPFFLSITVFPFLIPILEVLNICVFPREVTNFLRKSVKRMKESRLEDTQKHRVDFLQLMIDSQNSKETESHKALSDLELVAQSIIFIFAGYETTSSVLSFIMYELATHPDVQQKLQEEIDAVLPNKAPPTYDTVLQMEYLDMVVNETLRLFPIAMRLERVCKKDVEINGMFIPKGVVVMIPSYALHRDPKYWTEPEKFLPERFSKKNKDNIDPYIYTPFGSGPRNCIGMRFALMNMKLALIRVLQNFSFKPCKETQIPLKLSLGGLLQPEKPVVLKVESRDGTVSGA
Sequence of Cytochrome P450 3A7 (Homo sapiens) (P24462 whole entry, looked up): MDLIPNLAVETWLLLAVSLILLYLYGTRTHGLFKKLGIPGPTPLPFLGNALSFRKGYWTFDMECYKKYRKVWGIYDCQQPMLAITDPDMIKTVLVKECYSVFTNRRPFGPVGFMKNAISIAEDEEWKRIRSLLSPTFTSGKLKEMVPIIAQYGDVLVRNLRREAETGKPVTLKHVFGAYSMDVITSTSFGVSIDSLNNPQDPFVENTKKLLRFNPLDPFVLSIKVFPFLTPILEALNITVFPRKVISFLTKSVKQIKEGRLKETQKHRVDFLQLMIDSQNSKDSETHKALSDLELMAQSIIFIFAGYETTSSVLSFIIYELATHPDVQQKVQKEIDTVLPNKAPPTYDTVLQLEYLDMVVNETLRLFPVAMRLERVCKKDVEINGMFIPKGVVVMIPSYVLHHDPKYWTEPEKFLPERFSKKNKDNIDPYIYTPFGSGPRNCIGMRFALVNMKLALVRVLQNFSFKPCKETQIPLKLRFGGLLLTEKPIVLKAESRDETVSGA

In the case of `O=C(Nc1ccccc1)Nc1ccnc(Cl)c1`, the AC50 in test [1] was 25.4 µM (active); in test [2], 36.6 µM (active); in test [3], 70.8 µM (active); in test [5] it was 84.6 µM (active); in test [6], 79.5 µM (active); in [7], 49.1 µM (active). The AC50 in [8] was 71.3 µM (active); in test [9] it was 28.4 µM (active); in test [10], 81.3 µM (active); in [11], 83 µM (active); in test [13], 80.4 µM (active). Besides, the compound was classed as inactive in test [4], in [12] and in [14].
For `CCCCNC(=O)OCC#CI`, the compound was called inactive in [1], in [2], in test [3], in test [15], in test [4] and in [5]. Further, the compound was called inactive in test [6], in [7], in test [9], in [12], in test [17] and in test [13]. Further, the compound was called inactive in test [14]. The AC50 was 50 µM (active) in [8], 9.92 µM (active) in test [16], 0.00766 µM (active) in test [11] and 50 µM (active) in test [18].
Regarding `O=C(O)c1nc(Cl)ccc1Cl`, the AC50 is 17.6 µM (active) in test [1] and 33.4 µM (active) in [8]. Further, the compound was classed as inactive in [1], in [2], in test [3], in test [4], in test [5] and in [6]. Further, the result in [7], in test [8], in [9], in test [11], in test [12] and in [13] was inactive. Moreover, the call in test [14] was inactive.
As to `N#CC(CCc1ccc(Cl)cc1)(Cn1cncn1)c1ccccc1` (centres undefined), the AC50 in [1] was 27.3 µM (active); in test [2], 38.8 µM (active); in test [3] it was 85.9 µM (active); in [5], 79.3 µM (active); in [6] it was 50 µM (active); in test [8] it was 79.4 µM (active). The AC50 was 40.4 µM (active) in [9], 75.3 µM (active) in [10], 40 µM (active) in [12] and 73.7 µM (active) in test [14]. The compound was classed as inactive in test [4], in test [7], in test [11] and in [13].
In the case of `CC1=C(C(=O)Nc2ccccc2)SCCO1`, the values for the AC50 in test [1], in test [8] and in test [12] were 74.5 µM (active), 50 µM (active) and 61.8 µM (active), respectively. The compound was called inactive in test [2], in [3], in test [15], in test [4], in test [5] and in test [6]. Further, the call in test [7], in test [9], in [11], in [13] and in test [14] was inactive.
Turning to `Cc1ccc(-c2c(Cl)nc(C#N)n2S(=O)(=O)N(C)C)cc1`, the AC50 in test [1] is 5.17 µM (active); in test [2], 10.4 µM (active); in test [3], 24.8 µM (active); in [19] it was 83.5 µM (active); in test [8] it was 4.76 µM (active); in [9], 73.9 µM (active). Moreover, the half-maximal activity concentration (AC50) was 7.01 µM (active) in test [11], 11.7 µM (active) in [12], 50 µM (active) in test [13] and 28.7 µM (active) in [20]. For the same compound, the result in test [4], in test [5], in [6], in test [7] and in test [14] was inactive.

Source of the values: PubChem BioAssay (EPA / NIEHS).
